Hits are enriched below; roughly 20% of the tested compounds scored in any of these assays.
Shiga inhibitor: Shiga toxin inhibition. Vero cells, Shiga toxin protein synthesis inhibition reporter. inhibition, % at 38.7 µM. 290,000 compounds, 9.2% hits. AID 2315; in the data active means inhibition mostly above about 28%, no sharp cut-off; inactive means mostly below about 43%; further: 0% is about no effect
HCMV inh: human cytomegalovirus inhibition. HFF cells, HCMV-luciferase reporter, 72 h; stronger effect = lower value. activity change, negative = inhibition, % at 57.5 µM. 410,000 compounds, 4.5% hits. AID 1259415; in the data active means activity change below about -60%; inconclusive means no clear call, values can overlap the other calls; inactive means above about -39%; further: on the % scale 0 is the no-effect control and ±100 the full control effect
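Compounds were evaluated in HFFs infected with an HCMV luciferase reporter virus (MOI 1 PFU/cell). Luciferase in lysates collected 72 h post infection served as the replication measure.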
Pf growth 48h: inhibits P. falciparum growth in the first generation, 48 h; P. falciparum luciferase growth in erythrocytes, 48 h; Potency, µM (doses to about 28.7 µM), for inactives: at the top dose activity change, negative = inhibition, hits mostly inhibitors; 310,000 compounds, 5.9% hits; further: potency means the concentration at half of the fitted maximal effect; on the % scale 0 is the no-effect control and ±100 the full control effect
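Here the parasites carry a stable luciferase gene and grow inside erythrocytes in Albumax-based RPMI medium with compound for one erythrocytic cycle. Activity is scored as loss of luminescent signal.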
Cycloheximide cs: counter-screen for Shiga toxin inhibitors: cycloheximide protein synthesis inhibition; 300,000 compounds, 12% hits; AID 2314; max response, %; cell reporter, cycloheximide protein synthesis inhibition counterscreen; in the data active means max response mostly above about 13%, no sharp cut-off; inactive means mostly below about 14%; further: read at 38.3 µM for the half of the compounds with a filed dose; 0% is about no effect
Pf growth 96h: P. falciparum growth inhibition at 96 hours. Potency, µM (top dose mostly 28.7 µM), for the others: at the highest dose activity change, negative = inhibition, usual class: inhibitors. AID 504834. P. falciparum luciferase reporter growth, 96 h. 320,000 compounds, 6.9% hits; further: potency means the concentration at half of the fitted maximal effect; on the % scale 0 is the no-effect control and ±100 the full control effect
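Luminescence readout: decreased luciferase signal marks inhibited growth of reporter-expressing P. falciparum in infected red cells (2% hematocrit, 0.05% parasitemia final), exposed to compound two generations (96 h, 37 C, 5% CO2).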
* marks the source's active call; other numbers are inactive results. Unless noted, the call rests on the fitted dose curve; in most records, active means well fitted inhibition curve with a large enough effect; inconclusive means small, poorly fitted or top-dose-only effect, or another doubt; inactive means no such curve, though single readings can be large or run the other way.

How did COc1ccc(/C=N/NC(=O)c2ccoc2C)cc1COc1ccc(Cl)cc1 do in these assays?
Shiga inhibitor: 91*; HCMV inh: 26; Pf growth 48h: inconclusive; Cycloheximide cs: 33*; Pf growth 96h: inconclusive

Results for CC(C)c1onc(C(=O)NC2CCCC2)c1[N+](=O)[O-] ?
Shiga inhibitor: -5; HCMV inh: inconclusive; Pf growth 48h: inconclusive; Cycloheximide cs: 7; Pf growth 96h: inconclusive

Results for Cc1nc(/C(N)=N/OC(=O)c2c(-c3ccccc3Cl)noc2C)cs1 ?
Shiga inhibitor: -5; HCMV inh: -39; Pf growth 48h: inconclusive; Cycloheximide cs: 2; Pf growth 96h: 10µM*

Results for CCc1nc(NCCCN2CCOCC2)c2oc3ccccc3c2n1 ?
Shiga inhibitor: -9; HCMV inh: -12; Pf growth 48h: inconclusive; Cycloheximide cs: 0; Pf growth 96h: 5.9µM*

How did COc1ccc(/C(C)=N/NC(=O)c2nnn(-c3nonc3N)c2-c2cccs2)cc1OC do in these assays?
Shiga inhibitor: 16; HCMV inh: active; Pf growth 48h: -6%; Cycloheximide cs: 1; Pf growth 96h: -14%

Results for C/C(NC(=O)c1cccc(F)c1)=C1/C(=O)C[C@@H]2[C@H]1C2(C)C ?
Shiga inhibitor: 22; HCMV inh: 30; Cycloheximide cs: 23; Pf growth 96h: 43%

Results for CN1CCN(C(c2ccc(C(F)(F)F)cc2)c2ccc3cccnc3c2O)CC1 (centres undefined) ?
Shiga inhibitor: -15; HCMV inh: -97*; Pf growth 48h: inconclusive; Cycloheximide cs: -3; Pf growth 96h: inconclusive

What do the screens show for `Cc1cccc(-c2nc(CSCC(=O)N3CCN(c4cccc(C)c4C)CC3)c(C)o2)c1`?
HCMV inh: -65*

Results for COc1ccc(CNc2nc(C)c([N+](=O)[O-])c(C)c2C#N)cc1 ?
Shiga inhibitor: -8; HCMV inh: inconclusive; Pf growth 48h: -27%; Cycloheximide cs: -10; Pf growth 96h: inconclusive

How did CCc1c(C)nc2c(C)cccc2c1SCCC#N do in these assays?
Shiga inhibitor: 25; HCMV inh: -27; Pf growth 48h: 15%; Cycloheximide cs: -2; Pf growth 96h: 46%

How did CCC(C)N(C(=O)CSc1ccc(NC(C)=O)cc1)C1CCS(=O)(=O)C1 (centres undefined) do in these assays?
Shiga inhibitor: -6; HCMV inh: 0; Pf growth 48h: -2%; Cycloheximide cs: -7; Pf growth 96h: 18%

What do the screens show for `Cc1ccc(NC(=O)Cc2ccccc2)c(C)c1`?
Shiga inhibitor: 17; Pf growth 48h: 17%; Cycloheximide cs: 17; Pf growth 96h: 0%

Results for CCc1ccc2[nH]c3nc(N/N=C/c4ccc(O)cc4O)nnc3c2c1 ?
HCMV inh: -76*; Pf growth 48h: 8.3µM*; Cycloheximide cs: -2; Pf growth 96h: 10%

Results for c1cnc(Oc2ccc(-c3nnco3)cc2)cn1 ?
Shiga inhibitor: -14; HCMV inh: 6; Pf growth 48h: 14%; Cycloheximide cs: 2; Pf growth 96h: inconclusive

What do the screens show for `COc1ccccc1-c1c(C(F)(F)F)oc2cc(OS(C)(=O)=O)ccc2c1=O`?
Shiga inhibitor: 39; HCMV inh: 30; Pf growth 48h: 39%; Cycloheximide cs: 25*; Pf growth 96h: inactive

How did CN(Cc1ccccc1)C(=O)c1cccc(NC(=O)Cc2ccc(NC(=O)C3CCCN(C(=O)C4CCCC4)C3)cc2)c1 (centres undefined) do in these assays?
HCMV inh: -9

Results for Cc1ccc(C(=O)NC2CC(C)(C)NC(C)(C)C2)cc1S(=O)(=O)N1CCCCC1 ?
HCMV inh: -22; Pf growth 48h: inconclusive; Pf growth 96h: -18%

Results for CSCCC(NS(=O)(=O)c1ccc2c(c1)oc(=O)n2C)C(=O)Nc1ccc(F)c(Cl)c1 (centres undefined) ?
HCMV inh: -17

How did O=C(O)CCn1c(=O)[nH]c2ccccc2c1=O do in these assays?
Shiga inhibitor: -2; HCMV inh: 38; Pf growth 48h: 28%; Cycloheximide cs: -1; Pf growth 96h: 0%

Results for Cc1cccc(-n2cc(-c3ccc([N+](=O)[O-])cc3)[nH]c2=S)c1 ?
Shiga inhibitor: 105*; HCMV inh: -10; Pf growth 48h: 41%; Cycloheximide cs: 24*; Pf growth 96h: 8%

Results for CC(C)C[C@@H](CO)NS(=O)(=O)c1cc(Cl)ccc1F ?
HCMV inh: 21

What do the screens show for `O=C(O/N=C/c1ccc2c(c1)OCO2)c1ccccc1Cl`?
Shiga inhibitor: 132*; Pf growth 48h: -7%; Cycloheximide cs: 55*; Pf growth 96h: 1%

How did O=C(c1ccco1)N(Cc1ccc2c(c1)OCO2)Cc1cc2cc3c(cc2[nH]c1=O)OCO3 do in these assays?
Shiga inhibitor: 29; HCMV inh: inconclusive; Pf growth 48h: 45%; Cycloheximide cs: -2; Pf growth 96h: 12µM*

Results for Nc1cc(=O)[nH]c(SCC(=O)Nc2ccc(N3CCCCC3)cc2)n1 ?
HCMV inh: 10

How did CCOc1ccc(CN(C(=O)c2nc(SC)ncc2Cl)C2CCS(=O)(=O)C2)cc1 (centres undefined) do in these assays?
HCMV inh: 8

What do the screens show for `COCCNC(=O)CN(C(=O)Cn1nnc2ccccc21)c1ccc(F)c(Cl)c1`?
Shiga inhibitor: -18; HCMV inh: 66; Pf growth 48h: 18%; Cycloheximide cs: -2; Pf growth 96h: 10µM*

Results for CC(C)(C)OC(=O)NC1CCN(S(=O)(=O)c2ccc3c(c2)OCCO3)CC1 ?
Shiga inhibitor: -4; HCMV inh: -27; Pf growth 48h: 26%; Cycloheximide cs: -3; Pf growth 96h: -7%

Results for COc1ccc(-n2c(C)cc(-c3cn4cccc(C)c4n3)c2C)cc1 ?
Shiga inhibitor: 10; HCMV inh: 18; Pf growth 48h: inconclusive; Cycloheximide cs: 2; Pf growth 96h: inconclusive

What do the screens show for `O=C(O)c1ccccc1C1c2ccccc2Oc2ccccc21`?
HCMV inh: -3

What do the screens show for `COC(=O)C(NC(C)=O)(Nc1ccccc1)C(=O)OC`?
Shiga inhibitor: 15; HCMV inh: -4; Pf growth 48h: 5%; Cycloheximide cs: -5

Results for O=C(NC(=S)NCc1nc2ccccc2[nH]1)c1ccc(F)cc1 ?
Shiga inhibitor: 37; HCMV inh: -1; Pf growth 48h: 52%; Cycloheximide cs: 28*; Pf growth 96h: 131%
